Results as given in PubChem BioAssay (EPA / NIEHS).
Activity calls are given as the source filed them. How the source made its calls: active means hit-call score of the fitted dose curve at least 0.9, where 1 is the maximum; inactive means score below 0.9.

Assay: ATG_MRE_CIS: Attagene CIS-FACTORIAL HepG2 Assay for human Metal Responsive Element (MRE) (AID 2282954)
Conditions: HepG2 MRE cis-reporter transcription, Attagene multiplex; actives raise or lower the signal
How it was run: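 Multiplexed cis-reporter assay in human HepG2 liver cells, 24 h incubation with test chemical. Reporter transcripts measured by RT-PCR and capillary electrophoresis; values from bidirectional curve fitting versus DMSO.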
For `O=C1CCC(=O)N1Cl`, the outcome was “inactive”. With `OC1CCCCCCCCCCC1` the AC50 was 100 µM (active). With `COC(=O)c1cc(Cl)ccc1[N+](=O)[O-]` the outcome was “inactive”. For `c1ccc2c(c1)ccc1ncccc12`, the outcome was “inactive”. With `O=C(Nc1ccccc1SSc1ccccc1NC(=O)c1ccccc1)c1ccccc1` the outcome was “inactive”. In the case of `Cc1cccc(OCCOc2cccc(C)c2)c1`, the outcome is reported as “inactive”. With `c1ccc(CNCc2ccccc2)cc1` the outcome was “inactive”. With `CC(C)CCCCCOC(=O)CCS` the outcome was “inactive”. For `O=c1[nH]c(=O)c2[nH]c(=O)[nH]c2[nH]1`, the outcome was “inactive”. For `O=C(OCC1CCC2OC2C1)C1CCC2OC2C1` (stereo unspecified), the outcome was “inactive”. In the case of `C=CC(=O)OCCOC(=O)C=C`, the AC50 is reported as 27.5 µM (active). For `O=c1[nH]nc(-c2ccc([N+](=O)[O-])o2)o1`, the outcome was “inactive”. For `CCOC(=O)CC(C(C)=O)C(C)=O`, the outcome was “inactive”. For `O=C1CCCN1CCO`, the outcome was “inactive”. With `CCCCCCCCC(=O)OCC` the outcome was “inactive”. For `CC(C)C1=CC2=CC[C@@H]3[C@](C)(CCC[C@@]3(C)C(=O)O)[C@H]2CC1`, the AC50 was 106 µM (active). With `O=C1CCCCCCCCCCC(=O)OCCO1` the outcome was “inactive”. For `CCCCCCCCCCCCCCCCCC#N`, the outcome was “inactive”. For `CC(=O)Nc1ccc2c(c1)Cc1cc(NC(C)=O)ccc1-2`, the outcome was “inactive”. In the case of `CCCCCCCCCCCCCOP(=O)(O)O`, the outcome is reported as “inactive”. With `CC(C)(C)C1CCCCC1=O` (stereo unspecified) the outcome was “inactive”. For `SCCc1cnccn1`, the outcome was “inactive”. In the case of `COc1ccc(NC(C)=O)cc1N`, the outcome is reported as “inactive”. With `CCC(CO)CO` the outcome was “inactive”. In the case of `COc1c2ccoc2cc2oc(=O)ccc12`, the outcome is reported as “inactive”. For `O=C(Nc1ccccc1)c1ccccc1O`, the outcome was “inactive”. In the case of `C=C[Si](OC(C)=O)(OC(C)=O)OC(C)=O`, the outcome is reported as “inactive”. With `Cc1ccc2c(c1)C(=O)c1ccccc1C2=O` the outcome was “inactive”. With `CCCCCCCOC(=O)CCC` the outcome was “inactive”. In the case of `CC(C)(C)c1ccc(N)cc1`, the outcome is reported as “inactive”. In the case of `CC(=O)Nc1nnc(S(N)(=O)=O)s1`, the outcome is reported as “inactive”. For `[Cl][Bi]([Cl])([c]1ccccc1)([c]1ccccc1)[c]1ccccc1`, the AC50 was 6.46 µM (active). With `CCCCC(CC)COC(=O)c1ccccc1O` (stereo unspecified) the outcome was “inactive”. With `CCC(CC)C(=O)O` the outcome was “inactive”. With `CCCCC(CC)COCC1CO1` (stereo unspecified) the outcome was “inactive”. For `CCC(C)OC(=O)c1ccc(O)cc1` (stereo unspecified), the outcome was “inactive”. With `O=C(O)CCCCCCCCCC(=O)O` the outcome was “inactive”. With `COc1ccc(C(Cl)=C(c2ccc(OC)cc2)c2ccc(OC)cc2)cc1` the outcome was “inactive”. With `C=CC(=O)OCCC(=O)O` the outcome was “inactive”. With `C=C(C)c1cccc(C(C)(C)N=C=O)c1` the outcome was “inactive”.

Assay: ATG_PBREM_CIS: Attagene CIS-FACTORIAL HepG2 Assay for human Phenobarbital-responsive Enhancer Module (PBREM) (AID 2282955)
Conditions: HepG2 PBREM cis-reporter, Attagene multiplexed transcription; actives raise or lower the signal
How it was run: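 Measures endogenous factor action on a phenobarbital-responsive enhancer module. HepG2 transiently carrying cis reporters, 24 h treatment, mRNA read-out by RT-PCR plus capillary electrophoresis.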
In the case of `O=C1CCC(=O)N1Cl`, the outcome is reported as “inactive”. For `OC1CCCCCCCCCCC1`, the outcome was “inactive”. In the case of `COC(=O)c1cc(Cl)ccc1[N+](=O)[O-]`, the outcome is reported as “inactive”. For `c1ccc2c(c1)ccc1ncccc12`, the outcome was “inactive”. In the case of `O=C(Nc1ccccc1SSc1ccccc1NC(=O)c1ccccc1)c1ccccc1`, the outcome is reported as “inactive”. With `Cc1cccc(OCCOc2cccc(C)c2)c1` the outcome was “inactive”. In the case of `c1ccc(CNCc2ccccc2)cc1`, the outcome is reported as “inactive”. In the case of `CC(C)CCCCCOC(=O)CCS`, the outcome is reported as “inactive”. In the case of `O=C(OCC1CCC2OC2C1)C1CCC2OC2C1` (stereo unspecified), the outcome is reported as “inactive”. With `C=CC(=O)OCCOC(=O)C=C` the outcome was “inactive”. In the case of `O=c1[nH]nc(-c2ccc([N+](=O)[O-])o2)o1`, the outcome is reported as “inactive”. For `CCOC(=O)CC(C(C)=O)C(C)=O`, the outcome was “inactive”. In the case of `O=C1CCCN1CCO`, the outcome is reported as “inactive”. For `CC(C)C1=CC2=CC[C@@H]3[C@](C)(CCC[C@@]3(C)C(=O)O)[C@H]2CC1`, the outcome was “inactive”. For `O=C1CCCCCCCCCCC(=O)OCCO1`, the outcome was “inactive”. With `CCCCCCCCCCCCCCCCCC#N` the outcome was “inactive”. For `CC(=O)Nc1ccc2c(c1)Cc1cc(NC(C)=O)ccc1-2`, the outcome was “inactive”. For `CCCCCCCCCCCCCOP(=O)(O)O`, the outcome was “inactive”. In the case of `CC(C)(C)C1CCCCC1=O` (stereo unspecified), the outcome is reported as “inactive”. For `SCCc1cnccn1`, the outcome was “inactive”. With `COc1ccc(NC(C)=O)cc1N` the outcome was “inactive”. In the case of `COc1c2ccoc2cc2oc(=O)ccc12`, the outcome is reported as “inactive”. In the case of `O=C(Nc1ccccc1)c1ccccc1O`, the outcome is reported as “inactive”. In the case of `C=C[Si](OC(C)=O)(OC(C)=O)OC(C)=O`, the outcome is reported as “inactive”. In the case of `Cc1ccc2c(c1)C(=O)c1ccccc1C2=O`, the outcome is reported as “inactive”. In the case of `CCCCCCCOC(=O)CCC`, the outcome is reported as “inactive”. With `CC(C)(C)c1ccc(N)cc1` the outcome was “inactive”. With `CC(=O)Nc1nnc(S(N)(=O)=O)s1` the outcome was “inactive”. In the case of `[Cl][Bi]([Cl])([c]1ccccc1)([c]1ccccc1)[c]1ccccc1`, the outcome is reported as “inactive”. For `CCCCC(CC)COC(=O)c1ccccc1O` (stereo unspecified), the outcome was “inactive”. In the case of `CCC(CC)C(=O)O`, the outcome is reported as “inactive”. With `CCCCC(CC)COCC1CO1` (stereo unspecified) the outcome was “inactive”. In the case of `CCC(C)OC(=O)c1ccc(O)cc1` (stereo unspecified), the outcome is reported as “inactive”. With `COc1ccc(C(Cl)=C(c2ccc(OC)cc2)c2ccc(OC)cc2)cc1` the outcome was “inactive”. With `C=CC(=O)OCCC(=O)O` the outcome was “inactive”. For `C=C(C)c1cccc(C(C)(C)N=C=O)c1`, the outcome was “inactive”.
